Measurements: PubChem BioAssay (NCATS)
Results filed as inconclusive are left out. Calls of active or inactive are those of the source. Unless noted, calls follow the shape of the dose curve; as a rule, active = well fitted curve in the direction sought with a large enough effect; inconclusive = small, poorly fitted or top-dose-only effect, or another doubt; inactive = no such curve, though single readings can be large; an effect the other way counts as inactive or inconclusive.

Columns and labels:
[1] = target: Protein phosphatase 1D (Homo sapiens) (UniProt O15297); test: RapidFire Mass Spectrometry qHTS Assay for Modulators of WT P53-Induced Phosphatase 1 (WIP1) (AID 1347424);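 also: amount of dephosphorylated VEPPL-S-QETFS peptide product formed by WIP1; series mostly up to about 63 µM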
Summary of the method: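 10 nM WIP1 preincubated with compounds 1 hr at room temperature in pH 7.5 Tris buffer with 30 mM MgCl2, 1 mM TCEP; 2 uM VEPPL-pS-QETFS phosphopeptide for 5 min, formic acid quench; dephosphorylated product quantified by RapidFire MS against labelled standard.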

[2] = target: Protein phosphatase 1D (Homo sapiens) (UniProt O15297); test: Rhodamine-PBP qHTS Assay for Modulators of WT P53-Induced Phosphatase 1 (WIP1) (AID 1347425)
Summary of the method: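 Read-out: Rhodamine-PBP fluorescence (ex 525/em 598 nm) for released Pi, read each minute for 11 min after adding 10 uM VEPPL-pS-QETFS; signal taken as f1 minus pre-substrate f0. Enzyme 5 nM WIP1 with 1 hr room-temperature compound preincubation.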

[3] = target: Calcium and integrin-binding protein 1 (Homo sapiens) (UniProt Q99828); test: Primary qHTS for Identification of Calcium Integrin Binding Protein 1 (CIB1) Competitor (AID 1508620);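 also: GST tagged CIB1 binding a fluorescein labelled alphaIIb integrin peptide tracer; top concentration of the series differs between compounds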
Summary of the method: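 Fluorescence polarization competition: GST-tagged CIB1 (1 uM final) preincubated with compound 15 min at room temperature, then FITC-labelled alphaIIb peptide (100 nM final) added. After 15 min at room temperature, polarization read at Ex 480/Em 540.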

[4] = Primary qHTS for small molecule stabilizers of the endoplasmic reticulum resident proteome: Secreted ER Calcium Modulated Protein (SERCaMP) assay (AID 1508630)
Summary of the method: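 GLuc-SERCaMP-expressing SH-SY5Y cells, pretreated 16 h with compound, are challenged with thapsigargin to empty ER calcium stores; after 4 h, coelenterazine is added directly to the medium and luminescence is imaged.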

[5] = A High-Content qHTS Against Drug Library for the Identification of Small Molecules that Inhibit DYT1 Early Onset Primary Dystonia-Associated Cell Pathology (AID 1645839; calls by dose curve; also: series mostly up to about 46 µM)
Summary of the method: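 Flp-In T-REx 293 cells with tetracycline-inducible EGFP-delE hTOR1A (WT EGFP-hTOR1A as reference), 800 cells/well; compound added with tetracycline, 48 h at 37 C. Fixed, permeabilized cells imaged; %pathology (punctate TorsinA) primary, cell count counterscreen.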

Measured: Potency

Sequence of Calcium and integrin-binding protein 1 (Homo sapiens) (Q99828 whole entry, looked up): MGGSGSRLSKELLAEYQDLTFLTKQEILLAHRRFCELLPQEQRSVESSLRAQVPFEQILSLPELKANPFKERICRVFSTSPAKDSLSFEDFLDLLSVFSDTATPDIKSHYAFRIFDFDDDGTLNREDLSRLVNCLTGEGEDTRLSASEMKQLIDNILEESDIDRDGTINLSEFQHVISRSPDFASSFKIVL
Sequence of Protein phosphatase 1D (Homo sapiens) (O15297 whole entry, looked up): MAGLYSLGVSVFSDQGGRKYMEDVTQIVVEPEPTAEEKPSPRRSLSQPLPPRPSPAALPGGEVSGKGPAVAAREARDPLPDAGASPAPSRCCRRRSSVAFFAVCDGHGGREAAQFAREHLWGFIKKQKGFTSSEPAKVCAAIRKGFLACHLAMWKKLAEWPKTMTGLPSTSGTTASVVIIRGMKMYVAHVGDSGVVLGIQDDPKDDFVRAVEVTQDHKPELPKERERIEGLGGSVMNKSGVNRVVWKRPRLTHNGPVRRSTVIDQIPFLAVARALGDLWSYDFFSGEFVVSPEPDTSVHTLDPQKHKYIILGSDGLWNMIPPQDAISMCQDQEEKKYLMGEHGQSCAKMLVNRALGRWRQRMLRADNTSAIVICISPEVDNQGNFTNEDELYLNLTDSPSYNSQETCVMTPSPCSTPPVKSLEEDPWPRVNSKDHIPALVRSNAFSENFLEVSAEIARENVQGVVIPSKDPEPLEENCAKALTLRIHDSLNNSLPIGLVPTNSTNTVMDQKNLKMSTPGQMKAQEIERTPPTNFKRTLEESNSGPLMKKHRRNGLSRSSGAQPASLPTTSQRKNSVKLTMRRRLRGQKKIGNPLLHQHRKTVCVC

CC(=O)Nc1c(I)cc(I)c(C(=O)O)c1I
inactive: all assays above

Cc1cc(O)c(C(C)C)cc1Cl
inactive: all assays above

C=C1C[C@H]2[C@@H]3C=C(C)C4=CC(=O)CC[C@]4(C)[C@H]3CC[C@]2(C)[C@@]1(OC(C)=O)C(C)=O
inactive: all assays above

COc1cccc2c1C(=O)c1c(O)c3c(c(O)c1C2=O)C[C@@](O)(C(=O)CO)C[C@@H]3O[C@H]1C[C@H](N)[C@H](O)[C@H](C)O1
inactive: [1] | [2] | [4]

C=C(CC)C(=O)c1ccc(OCC(=O)O)c(Cl)c1Cl
inactive: [1] | [2] | [4]

CC(=O)OCC(=O)[C@@]12OC(C)(C)O[C@@H]1C[C@H]1[C@@H]3C[C@H](F)C4=CC(=O)C=C[C@]4(C)[C@@]3(F)[C@@H](O)C[C@@]12C
inactive: all assays above

Oc1cc(O)c2c(c1)O[C@H](c1ccc(O)c(O)c1)[C@H](O)C2
not listed: [5]
inactive: all other assays above

CC(=O)Oc1ccc(C(c2ccc(OC(C)=O)cc2)c2ccccn2)cc1
not listed: [5]
inactive: all other assays above

Nc1ccc(C(=O)Nc2ccccc2N)cc1
not listed: [5]
inactive: all other assays above

C[C@@H]1C[C@H]2[C@@H]3CCC4=CC(=O)C=C[C@]4(C)[C@@]3(F)[C@@H](O)C[C@]2(C)[C@H]1C(=O)CO
not listed: [3]
inactive: all other assays above

COc1ccc(OC)c(C(O)CNC(=O)CN)c1 (stereo unspecified)
not listed: [4]
inactive: all other assays above

Cc1c(C(C)C)c(=O)n(-c2ccccc2)n1C
inactive: [1] | [2] | [4]

CCOC(=O)OC(C)OC1=C(C(=O)Nc2ccccn2)N(C)S(=O)(=O)c2ccccc21 (stereo unspecified)
not listed: [4]
inactive: all other assays above

CCCCCCC[N+](CC)(CC)CCCCc1ccc(Cl)cc1
not listed: [3]
inactive: all other assays above

CCN1CCC[C@H]1CNC(=O)c1c(OC)ccc(Br)c1OC
not listed: [3]
inactive: all other assays above

COC1=CC(=O)C[C@@H](C)[C@]12Oc1c(Cl)c(OC)cc(OC)c1C2=O
inactive: all assays above

c1ccc(OCc2ccc(CCCN3CCOCC3)cc2)cc1
not listed: [5]
inactive: all other assays above

C#C[C@]1(O)CC[C@H]2[C@@H]3CCC4=CC(=O)CC[C@@H]4[C@H]3CC[C@@]21C
not listed: [5]
inactive: all other assays above

O=C(OCCOCCO)c1ccccc1Nc1cccc(C(F)(F)F)c1
not listed: [5]
inactive: all other assays above

CN1C(CCl)Nc2cc(Cl)c(S(N)(=O)=O)cc2S1(=O)=O (stereo unspecified)
inactive: all assays above

COCc1c(C(C)C)nc(C(C)C)c(/C=C/[C@@H](O)C[C@@H](O)CC(=O)O)c1-c1ccc(F)cc1
inactive: [1] | [2] | [4]

CC(=O)N/N=C/c1ccc([N+](=O)[O-])o1
inactive: all assays above

Oc1c(I)cc(I)c2cccnc12
not listed: [5]
inactive: all other assays above

Oc1ccc(Cl)c2cccnc12
inactive: [1] | [2] | [4]

C[C@]12CC[C@H]3[C@@H](CCC4=CC(=O)CC[C@@]43C)[C@@H]1CC[C@@H]2C(=O)CO
not listed: [5]
inactive: all other assays above

CCCCC1=NC2(CCCC2)C(=O)N1Cc1ccc(-c2ccccc2-c2nn[nH]n2)cc1
inactive: all assays above

CNC(=O)CN(CCN(CCN(CC(=O)[O-])CC(=O)NC)CC(=O)[O-])CC(=O)[O-].O.[Gd+3]
not listed: [4]
inactive: all other assays above
